Laboratory results from PubChem BioAssay (EPA / NIEHS).
Active and inactive are the calls of the source. How the source made its calls: active means hit-call score of the fitted dose curve at least 0.9, where 1 is the maximum; inactive means score below 0.9.

experiment: CCTE_Shafer_MEA_acute_firing_rate_mean: CCTE's Neural Acute Assay for Mean Firing Rate, Shafer Lab (AID 2284009)
Procedure: CCTE_Shafer_MEA_acute assay is conducted using Axion Biosystems 48 well microelectrode array (MEA) plates and Maestro recording system. Each well of the MEA plate contains a grid of 16 microelectrodes embedded in the culture surface. Electrically active cells, such as neurons, can be cultured over the electrodes, and electrical activity in these cells can be recorded extracellularly. The spontaneous firing of neurons is captured from each electrode on a microsecond timescale providing both temporally and spatially precise data. […] The CCTE_Shafer_MEA_acute assay uses primary cultures of rat cortical neurons. As these cultures mature over time, neural networks develop functional activity and form cohesive networks in which electrical activity can be highly coordinated. Baseline 40-minute recordings are made on days post-plating 13 or 15, followed by a secondary 40-minute recording after chemical exposure.CCTE_Shafer_MEA_acute_firing_rate_mean is a component of the CCTE_Shafer_MEA_acute assay. It measures the frequency number of spikes (action potential firings) as the total number of spikes divided by the length of the recording in a microelectrode array (MEA) using Axion Biosystems Maestro 768 channel amplifier with the AxIS adaptive spike detector. The firing rate is divided by the number of electrodes to report a well-mean value. The recordings before and after chemical treatment are used to calculate a percent change in the mean firing rate in each well.Data from the assay component CCTE_Shafer_MEA_acute_firing_rate_mean was analyzed into 1 assay endpoint. This assay endpoint, CCTE_Shafer_MEA_acute_firing_rate_mean, was analyzed in the negative analysis fitting direction relative to DMSO as the negative control and baseline of activity. Using a type of functional reporter, gain or loss-of-signal activity can be used to understand electrical activity.
Spontaneous activity in the cortical cultures was recorded using an Axion Biosystems Maestro 768 channel amplifier and Axion Integrated Studios (AxIS) v1.8 (or later) software. The amplifier recorded from all channels simultaneously (gain = 1200 x; sampling rate = 12.5 kHz/channel): raw signals were filtered with a Butterworth band-pass filter (300-5000 Hz), which filters out slower local field potentials leaving only fast potentials, i.e., "spikes", arising from extracellular currents associated with action potentials (Pine 2006; Wheeler and Nam 2011). On-line spike detection of filtered signals was conducted with the AxIS adaptive spike detector, using a threshold of 8x the root mean squared (rms) noise on each channel. Any electrodes with rms noise levels greater than 5 uV were grounded (e.g., no data were recorded). Once grounded, an electrode was grounded for the duration of the experiment. All recordings were conducted at 37 C. Wells were deemed usable if on the day of the exposure >/= 10 electrodes were active (defined as >/= 5 spikes/min). On DIV 13 or 15, a minimum of three wells from one cortical culture preparation were treated with each compound (0.03-40 uM). Prior to recording baseline activity, each mwMEA plate was placed in the Maestro at 37 C and allowed to sit for 20 min while firing rates stabilized. Baseline activity (40 min) was recorded before the addition of each compound. An additional 40 min of spontaneous activity was recorded in the presence of each compound. Changes in network parameters relative to baseline were assessed following compound treatment.

Row | SMILES | AC50 | outcome
1 | O=C(Cc1ccccc1)OCCc1ccccc1 | 3 nM (active) | –
2 | Oc1cc(Cl)c(Cl)cc1Cl | 34200 nM (active) | –
3 | CS(=O)(=O)c1ccc(C(=O)C2C(=O)CCCC2=O)c(Cl)c1COCC(F)(F)F | – | inactive
4 | CN(C)C(=S)S | – | inactive
5 | Clc1cccc(Cl)c1Cl | – | inactive
6 | CC(C)[C@@H](Nc1ccc(C(F)(F)F)cc1Cl)C(=O)OC(C#N)c1cccc(Oc2ccccc2)c1 (stereo not given in full) | 1250 nM (active) | –
7 | CCCCCCCCCCCCc1cccc(S(=O)(=O)O)c1 | – | inactive
8 | N#Cc1cccnc1 | – | inactive
9 | CC1(C)[C@H](C(=O)O[C@H](C#N)c2cccc(Oc3ccccc3)c2)[C@@H]1/C=C(\Cl)C(F)(F)F | 1180 nM (active) | –
10 | Cc1cc(C(F)(C(F)(F)F)C(F)(F)F)ccc1NC(=O)c1cccc(I)c1C(=O)NC(C)(C)CS(C)(=O)=O | 1680 nM (active) | –
11 | CCCCOC(=O)COC(=O)c1ccccc1C(=O)OCCCC | 19.6 nM (active) | –
12 | OCCCCO | – | inactive
13 | Oc1ccc(Cc2ccc(O)cc2)cc1 | 3.77 nM (active) | –
14 | Cc1ccccc1OP(=O)(Oc1ccccc1C)Oc1ccccc1C | – | inactive
15 | CC(C)(C)c1ccccc1O | 4870 nM (active) | –
